PubChem BioAssay AID1159580 (chemical genetic matrix, 2015)
Values joined by “and” are separate entries in the source; they are usually repeats but may differ in a detail not shown here. Identical values can stand only once. The campaign covered roughly 5,500 compounds. About 2,000 (36%) were called active. Another 18% or so got no clear call; they are omitted. Rule as the data show it: active = normalized growth mostly below about 0.91 (no sharp cut-off); inconclusive = no clear call, values can overlap the other calls; inactive = mostly above about 0.92. This is one part of the list.

Assay: chemical genetic growth profiling, strain panel (AID 1159580);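 also: tested at 20 µM; growth read once vehicle control cultures reached saturation at 30 °C; 1 = growth at the plate median or of vehicle wells; lower values mean less growth of the strain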
Details: growth OD

Measured: normalized growth

CCN(CC)CCNC(=O)c1cc(Cl)c(N)cc1OC
inactive: S. cerevisiae deletion strains, locus YJR075W, strain HOC1, active compounds read low 0.998 | S. cerevisiae deletion strains, locus YKL009W, strain mrt4, active compounds read low 1.01 | S. cerevisiae deletion strains, locus YKL068W, active compounds read low 1.01 | S. cerevisiae deletion strains, locus YKL085W, strain MDH1 (second series), active compounds read low 1 | S. cerevisiae deletion strains, locus YKL085W, strain MDH1, active compounds read low 1 | S. cerevisiae deletion strains, locus YKL160W, strain elf1, active compounds read low 0.97 | S. cerevisiae deletion strains, locus YKL190W, strain CNB1, active compounds read low 1.02 | S. cerevisiae deletion strains, locus YKR001C, strain vps1, active compounds read low 1 | S. cerevisiae deletion strains, locus YKR026C, strain gcn3, active compounds read low 0.996 | S. cerevisiae deletion strains, locus YKR091W, strain srl3, active compounds read low 0.972 | S. cerevisiae deletion strains, locus YLL001W, strain dnm1, active compounds read low 0.921 | S. cerevisiae deletion strains, locus YLL026W, active compounds read low 0.977 | S. cerevisiae deletion strains, locus YLL041C, strain sdh2, active compounds read low 0.991 | S. cerevisiae deletion strains, locus YLR027C, strain aat2, active compounds read low 0.983 | S. cerevisiae deletion strains, locus YLR039C, strain RIC1, active compounds read low 0.996 | S. cerevisiae deletion strains, locus YLR058C, strain SHM2, active compounds read low 1.01 | S. cerevisiae deletion strains, locus YLR102C, strain apc9, active compounds read low 0.992 | S. cerevisiae deletion strains, locus YLR113W, strain HOG1, active compounds read low 1.06 | S. cerevisiae deletion strains, locus YLR221C, strain rsa3, active compounds read low 0.961 | S. cerevisiae deletion strains, locus YLR258W, strain gsy2, active compounds read low 0.997 | S. cerevisiae deletion strains, locus YLR262C, strain YPT6 (second series), active compounds read low 0.977 | S. cerevisiae deletion strains, locus YLR262C, strain YPT6, active compounds read low 1.05 | S. cerevisiae deletion strains, locus YLR268W, strain sec22, active compounds read low 0.963 | S. cerevisiae deletion strains, locus YLR320W, strain mms22, active compounds read low 0.962 | S. cerevisiae deletion strains, locus YLR330W, strain CHS5, active compounds read low 1 | S. cerevisiae deletion strains, locus YLR342W, strain FKS1 (second series), active compounds read low 0.995 | S. cerevisiae deletion strains, locus YLR342W, strain FKS1, active compounds read low 0.983 | S. cerevisiae deletion strains, locus YLR357W, strain rsc2, active compounds read low 0.965 | S. cerevisiae deletion strains, locus YLR370C, strain arc18, active compounds read low 0.973 | S. cerevisiae deletion strains, locus YLR371W, strain rom2, active compounds read low 0.995 | S. cerevisiae deletion strains, locus YLR384C, strain iki3, active compounds read low 0.976 | S. cerevisiae deletion strains, locus YLR418C, strain cdc73, active compounds read low 0.976 | S. cerevisiae deletion strains, locus YML016C, strain PPZ1, active compounds read low 1.01 | S. cerevisiae deletion strains, locus YML032C, strain rad52, active compounds read low 0.987 | S. cerevisiae deletion strains, locus YML120C, strain ndi1, active compounds read low 0.945 | S. cerevisiae deletion strains, locus YML124C, strain tub3, active compounds read low 1 | S. cerevisiae deletion strains, locus YMR058W, strain fet3, active compounds read low 0.983 | S. cerevisiae deletion strains, locus YMR078C, strain ctf18, active compounds read low 0.994 | S. cerevisiae deletion strains, locus YMR125W, strain sto1, active compounds read low 0.951 | S. cerevisiae deletion strains, locus YMR129W, active compounds read low 0.995 | S. cerevisiae deletion strains, locus YMR205C, strain PFK2, active compounds read low 0.954 | S. cerevisiae deletion strains, locus YMR223W, strain ubp8, active compounds read low 0.997 | S. cerevisiae deletion strains, locus YMR231W, strain pep5, active compounds read low 0.992 | S. cerevisiae deletion strains, locus YMR263W, strain SAP30, active compounds read low 1.01 and 1 | S. cerevisiae deletion strains, locus YMR307W, strain GAS1, active compounds read low 1.01 | S. cerevisiae deletion strains, locus YNL067W, strain RPL9B, active compounds read low 1 | S. cerevisiae deletion strains, locus YNL071W, strain lat1, active compounds read low 0.984 | S. cerevisiae deletion strains, locus YNL128W, strain TEP1, active compounds read low 1.03 | S. cerevisiae deletion strains, locus YNL153C, strain GIM3, active compounds read low 0.996 and 0.998 | S. cerevisiae deletion strains, locus YNL175C, strain NOP13, active compounds read low 1 | S. cerevisiae deletion strains, locus YNL183C, strain NPR1, active compounds read low 0.991 | S. cerevisiae deletion strains, locus YNL197C, strain WHI3, active compounds read low 1.02 | S. cerevisiae deletion strains, locus YNL209W, strain ssb2, active compounds read low 0.974 | S. cerevisiae deletion strains, locus YNL224C, strain SQS1, active compounds read low 1.01 | S. cerevisiae deletion strains, locus YNL233W, strain BNI4, active compounds read low 1 | S. cerevisiae deletion strains, locus YNL248C, strain rpa49, active compounds read low 0.983 | S. cerevisiae deletion strains, locus YNL250W, strain rad50, active compounds read low 0.992 | S. cerevisiae deletion strains, locus YNL271C, strain bni1, active compounds read low 1 | S. cerevisiae deletion strains, locus YNL298W, strain CLA4, active compounds read low 1 | S. cerevisiae deletion strains, locus YNL307C, strain MCK1, active compounds read low 0.992 | S. cerevisiae deletion strains, locus YNL322C, strain KRE1 (second series), active compounds read low 0.973 | S. cerevisiae deletion strains, locus YNL322C, strain KRE1, active compounds read low 1.01 | S. cerevisiae deletion strains, locus YNR049C, strain mso1, active compounds read low 0.962 | S. cerevisiae deletion strains, locus YNR052C, strain pop2, active compounds read low 1.01 | S. cerevisiae deletion strains, locus YOL006C, strain TOP1, active compounds read low 1.03 | S. cerevisiae deletion strains, locus YOL012C, strain htz1 1.1 | S. cerevisiae deletion strains, locus YOL147C, strain pex11, active compounds read low 0.995 | S. cerevisiae deletion strains, locus YOR001W, strain rrp6, active compounds read low 1 | S. cerevisiae deletion strains, locus YOR061W, strain CKA2, active compounds read low 1 | S. cerevisiae deletion strains, locus YOR069W, strain VPS5, active compounds read low 1.01 | S. cerevisiae deletion strains, locus YOR070C, strain gyp1, active compounds read low 0.992 | S. cerevisiae deletion strains, locus YOR080W, strain dia2, active compounds read low 0.987 | S. cerevisiae deletion strains, locus YOR083W, strain WHI5 (second series), active compounds read low 0.999 | S. cerevisiae deletion strains, locus YOR083W, strain WHI5, active compounds read low 0.964 | S. cerevisiae deletion strains, locus YOR106W, strain vam3, active compounds read low 0.932 | S. cerevisiae deletion strains, locus YOR136W, strain idh2, active compounds read low 0.994 | S. cerevisiae deletion strains, locus YOR144C, strain elg1, active compounds read low 1 | S. cerevisiae deletion strains, locus YOR184W, strain ser1, active compounds read low 0.986 | S. cerevisiae deletion strains, locus YOR231W, strain MKK1, active compounds read low 1.05 | S. cerevisiae deletion strains, locus YOR265W, strain rbl2, active compounds read low 0.993 | S. cerevisiae deletion strains, locus YOR270C, strain vph1, active compounds read low 0.947 | S. cerevisiae deletion strains, locus YOR290C, strain snf2, active compounds read low 0.909 | S. cerevisiae deletion strains, locus YOR316C, strain cot1, active compounds read low 0.991 | S. cerevisiae deletion strains, locus YPL051W, strain arl3, active compounds read low 0.998 | S. cerevisiae deletion strains, locus YPL055C, strain LGE1, active compounds read low 1.02 and 1 | S. cerevisiae deletion strains, locus YPL078C, strain atp4, active compounds read low 0.975 | S. cerevisiae deletion strains, locus YPL106C, strain sse1, active compounds read low 0.971 | S. cerevisiae deletion strains, locus YPL240C, strain hsp82, active compounds read low 0.98 | S. cerevisiae deletion strains, locus YPL241C, strain CIN2, active compounds read low 1.01 | S. cerevisiae deletion strains, locus YPL256C, strain CLN2, active compounds read low 1.13 | S. cerevisiae deletion strains, locus YPR119W, strain clb2, active compounds read low 0.987 | S. cerevisiae deletion strains, locus YPR141C, strain kar3, active compounds read low 0.993 | S. cerevisiae deletion strains, locus YPR163C, strain tif3, active compounds read low 0.99 | S. cerevisiae deletion strains, locus YPR167C, strain met16, active compounds read low 0.992 | S. cerevisiae deletion strains, strain wtn01, active compounds read low 0.982 | S. cerevisiae strains, strain wild type, active compounds read low 1.01
